From PubChem
This is a sample that favours compounds with a hit; in the whole collection about 1.8% have one here.
Granule exo inh: lytic granule exocytosis inhibition; TALL-104 LAMP-1 surface exposure, flow cytometry; cells stimulated with thapsigargin and PMA; inhibition, % at 10 µM; actives 0.66% (n = 360,000); AID 651702;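 active = inhibition above about 55%, limit read from the data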
GC-A act: GC-A (human) enzyme activation. P16066. HEK293 GC-A cells, cGMP TR-FRET, EC30 ANP; 0% at EC30 ANP, 100% saturating ANP. activation, % at 10 µM. actives 0.14% (n = 370,000). AID 1671463; in the data active = activation above about 40%
NPR2 activator: GC-B (human) receptor activation; P20594; HEK293-GC-B cells, CNP EC30, cGMP TR-FRET; 0% at EC30 CNP, 100% saturating CNP; activation, % at 10 µM; actives 0.11% (n = 370,000); AID 1920062;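 active = activation at 10 µM reaching about 35% in either raw or pattern-adjusted values, limit read from the data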
Target sequence (P20594 whole entry, looked up): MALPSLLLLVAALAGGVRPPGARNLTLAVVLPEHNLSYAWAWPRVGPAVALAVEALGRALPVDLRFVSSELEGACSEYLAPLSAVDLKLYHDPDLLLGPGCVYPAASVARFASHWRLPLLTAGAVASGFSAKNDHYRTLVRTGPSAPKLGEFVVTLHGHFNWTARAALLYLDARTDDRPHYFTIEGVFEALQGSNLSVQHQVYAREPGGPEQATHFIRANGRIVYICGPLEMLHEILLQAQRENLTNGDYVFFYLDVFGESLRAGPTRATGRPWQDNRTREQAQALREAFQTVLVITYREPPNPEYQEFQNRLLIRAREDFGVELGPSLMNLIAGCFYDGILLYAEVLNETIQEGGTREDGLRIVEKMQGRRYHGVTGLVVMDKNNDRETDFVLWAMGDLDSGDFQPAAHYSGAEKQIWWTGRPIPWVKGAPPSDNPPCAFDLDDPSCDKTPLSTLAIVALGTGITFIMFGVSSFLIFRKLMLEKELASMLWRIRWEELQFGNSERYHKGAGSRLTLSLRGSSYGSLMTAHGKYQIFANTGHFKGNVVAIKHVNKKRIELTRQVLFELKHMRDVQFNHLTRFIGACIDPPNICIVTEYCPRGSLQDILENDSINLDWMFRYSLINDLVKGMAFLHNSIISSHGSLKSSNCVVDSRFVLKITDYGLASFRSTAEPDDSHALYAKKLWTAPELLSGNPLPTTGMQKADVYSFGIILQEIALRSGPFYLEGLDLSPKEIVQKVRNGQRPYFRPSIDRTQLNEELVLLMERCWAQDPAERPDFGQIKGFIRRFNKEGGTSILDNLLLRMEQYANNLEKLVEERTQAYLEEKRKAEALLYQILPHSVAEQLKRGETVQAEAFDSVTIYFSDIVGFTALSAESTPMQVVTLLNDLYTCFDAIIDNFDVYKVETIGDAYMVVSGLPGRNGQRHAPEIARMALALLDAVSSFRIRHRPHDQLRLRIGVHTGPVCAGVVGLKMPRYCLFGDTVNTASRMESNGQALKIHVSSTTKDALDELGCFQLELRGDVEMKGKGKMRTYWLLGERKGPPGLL
Myeloid diff 2: promotes myeloid progenitor differentiation; ER-HoxA9 myeloid progenitors, lysozyme-GFP differentiation, flow cytometry; calls only at 10 µM; actives 1% (n = 360,000); AID 624256;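 active = normalized GFP-positive differentiation at or above the plate's own cutoff, the solvent-only control mean plus 3 SD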;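 also: cells exposed to compound for four days before flow analysis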
Myeloid diff CP1: promotes myeloid progenitor differentiation; shares compounds with Myeloid diff 2; ER-HoxA9 myeloid progenitors, GFP/Mac1 double-positive flow; calls only; actives 2% (n = 2,300);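 active = share of green or green-and-red cells above 9 and 9% in run 1 or 4 and 3% in run 2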
GFP autofluor: flagged as fluorescent in myeloid differentiation counter-screen; shares compounds with Myeloid diff 2; ER-HoxA9 myeloid progenitors, no estrogen, GFP autofluorescence flow cytometry; vehicle wells 0%, positive control 100%; fluorescence response, % (test concentration not listed); actives 7.4% (n = 2,300); AID 651707;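 active = over 5% cells positive for green fluorescent reporter, or over 2% positive for both it and APC stain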
Numbers stand for hits; . = inactive; / = not tested or not shown; + = active, no number.

SMILES | Granule exo inh | GC-A act | NPR2 activator | Myeloid diff 2 | Myeloid diff CP1 | GFP autofluor
Cc1ccc2nc(-c3ccncc3)c(Nc3ccccc3)n2c1 | . | . | . | . | / | /
CNC(=O)[C@@H](NC(=O)[C@H](CC(C)C)[C@H](O)C(=O)NO)C(C)(C)C | / | . | . | / | / | /
CCCCn1c(N)c(N(CC(C)C)C(=O)Cc2ccc(S(=O)(=O)N3CCOCC3)s2)c(=O)[nH]c1=O | . | . | . | + | + | .
CCOn1c(=O)c(C)[n+]([O-])c2ccccc21 | . | . | . | . | / | /
COc1ccc(/C=C2\SC(=S)N(CCC(=O)NC3CCCC3)C2=O)cc1OC | . | . | . | . | . | .
O=C(Nc1ccc(N2CCN(C(=O)c3ccccc3)CC2)cc1)c1cccnc1 | . | . | . | . | / | /
CC(C)N1CC(O)=C(c2nc3ccccc3[nH]2)C1=N | . | . | . | . | / | /
O=C(Nc1ccc(N2CCCC2)cc1)c1ccc(Cl)cc1Cl | . | . | . | . | / | /
CCNc1nc(Cl)nc(NCc2ccccc2)n1 | . | . | . | . | / | /
C[C@@H]1CN([C@@H](C)CO)S(=O)(=O)c2ccc(Br)cc2O[C@@H]1CN(C)Cc1ccc2c(c1)OCO2 | / | . | . | / | / | /
Cc1cc(-c2cc(-c3ccc(Cl)cc3)nc(N)c2C#N)co1 | . | . | . | + | . | .
COC(=O)c1cn(NC(=O)c2ccc(OC)c(OC)c2)c(=O)c2ccccc12 | . | . | . | + | . | .
CCC[C@H]1[C@@H](N(C)Cc2ccccc2)CC[C@@]23CCCN2C(=O)CCC[C@@H]13 | / | . | . | / | / | /
C(=C\c1ccco1)/C1=NN(c2ccccc2)C(c2ccco2)C1 (stereo not given) | . | / | / | + | . | .
CCOC(=O)N1CCc2c(sc(NC(=O)c3ccc(S(=O)(=O)N4CCCC4)cc3)c2C#N)C1 | . | . | . | . | / | /
COc1ccc(N2C(c3ccsc3)=Cc3cc4c(cc3C2c2c[nH]c3ccccc23)OCO4)cc1 (stereo not given) | . | . | . | + | . | .
Cc1cc(N2CCN(c3nc4ccccc4s3)CC2)n2ncnc2n1 | . | . | . | . | . | .
Cn1c(N=Nc2ccccc2)nc2ccccc21 | . | . | . | . | . | .
CCOC(=O)c1csc(NC(=O)CCS(=O)(=O)c2ccc(Cl)cc2)n1 | . | . | . | . | / | /
CC1(C)CC2CC(C)(CN2S(=O)(=O)c2ccc(C(=O)Nc3ccc(S(=O)(=O)N4CCOCC4)cc3)cc2)C1 (stereo not given) | . | . | . | . | / | /
FC(F)c1nc2nc(Cl)c(Cl)nc2[nH]1 | . | . | . | . | / | /
CCOC(=O)[C@]12CCCC=C1N(CCCOC)C(=O)[C@@H]2CC(=O)NCc1cccs1 | / | . | . | / | / | /
c1ccc(COc2ncnc3c2ncn3CCCN2CCN(c3ncccn3)CC2)cc1 | . | . | . | . | . | .
CC(C)COC(=O)N1CCCCC1c1cc(C(=O)Nc2ccc3c(c2)OCO3)no1 (stereo not given) | . | . | . | . | / | /
ClCCn1cnc2c(SCc3ccccc3Cl)ncnc21 | . | . | . | . | . | .
SMILES | Granule exo inh | GC-A act | NPR2 activator | Myeloid diff 2 | Myeloid diff CP1 | GFP autofluor
CCS(=O)(=O)N1N=C(c2cccc(NS(C)(=O)=O)c2)CC1c1ccccc1 (stereo not given) | . | . | . | + | . | 97
COC(=O)c1cc2oc3ccccc3c2n1CC(=O)N1CCCc2ccccc21 | . | . | . | + | . | .
COc1ccc(OC)c(-c2csc(NC(=O)Cc3cccs3)n2)c1 | . | . | . | + | . | .
CN(C)c1ccc(CNCc2cccnc2)cc1 | . | . | . | . | . | .
CCCCN1CC(=O)N2[C@H](C[C@@]3(C)c4ccccc4N(S(=O)(=O)c4ccccc4)[C@@H]23)C1=O | / | . | . | / | / | /
Cc1ccc2nc(NC(=O)CSCC(=O)OCC(=O)c3ccccc3)sc2c1 | . | . | . | + | . | .
CC(C)C1C(=O)N(Cc2cn(CCC3OCCCO3)nn2)CCS(=O)(=O)N1Cc1ccc(-c2cccc(CO)c2)cc1 (stereo not given) | . | . | . | . | . | .
CCCNC(=O)N(C)C[C@@H]1Oc2ncc(-c3ccncc3)cc2C(=O)N([C@H](C)CO)C[C@@H]1C | . | . | . | . | / | /
Cc1ccc(S(=O)(=O)N2C[C@H]3C(=O)C[C@@H](c4ccccc4)N(S(=O)(=O)c4ccc(Br)cc4)[C@H]3C[C@H]2c2ccccc2)cc1 | . | . | . | + | . | .
O=C(O)c1ccccc1Nc1ccc([N+](=O)[O-])cc1 | . | . | . | . | + | .
